Consider five compounds from PubChem BioAssay.

Assay [1] can be described thus: rapamycin-like changes in RPL19A-GFP expression – cell-based, S. cerevisiae, multiplex flow cytometry, primary screen (AID 1862; in the data active = percent of DMSO control GFP below about 86%;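 also: lower values mimic rapamycin by blocking the RPL19A rise seen in DMSO cells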). The settings on record: S. cerevisiae RPL19A-GFP strain, flow cytometry fluorescence, 3 h; at 10 µM; stronger effect = lower value. (In flow cytometry, cells or beads pass a laser one at a time.)
The nature of assay [2]: TOR pathway GLN3 branch reporter MEP2-GFP changes – S. cerevisiae, multiplex flow cytometry, primary screen (AID 1867;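 active = GFP response, as percent of the DMSO control, above the screen-wide mean plus 3 SD, about 139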;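 also: median GFP channel fluorescence of barcode-gated MEP2-GFP cells measured by flow cytometry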). As to conditions: S. cerevisiae MEP2-GFP strain, 3 h, at 10 µM, stronger effect = higher value, 100% means same as DMSO wells.
Assay [3] is described as follows: TOR pathway RTG branch CIT2 reporter changes – S. cerevisiae, GFP fusion, multiplex flow cytometry, primary screen (AID 1870;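 active = percent response above a set limit, the screen-wide mean plus 3 SD, cut at about 130% in these data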;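 also: barcoded CIT2-GFP strain pooled with four other GFP strains with rapamycin as positive control; median GFP fluorescence per well over plate mean of DMSO wells so 100% = DMSO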). As to conditions: S. cerevisiae CIT2-GFP expression, 3 h, at 10 µM, stronger effect = higher value.
Assay [4] in a line: TOR pathway LAP4-GFP level changes – S. cerevisiae, multiplex flow cytometry, primary screen (AID 1873;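 active = GFP signal, as percent of the solvent control, above the screen mean plus 3 SD, about 149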). The settings on record: S. cerevisiae LAP4-GFP expression, 3 h, at 10 µM, stronger effect = higher value.
Assay [5] is described as follows: yeast AGP1-GFP level changes, GLN3 branch – cell-based, multiplex flow cytometry, S. cerevisiae, primary screen (AID 1887;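 active = GFP signal above the screen-wide mean plus 3 SD, that is over about 124.5% of the solvent control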;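 also: AGP1-GFP fusion strain of S. cerevisiae within a five-strain barcoded multiplex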). As to conditions: 3 h, at 10 µM, stronger effect = higher value.
The nature of assay [6]: reduced mouse 2C T cell binding to pMHC/ICAM-1 vesicles – MLPCN validation set, flow cytometry, LFA-1/ICAM-1 modulator project, pilot screen (AID 2523;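 active = response below a set limit, under 55% cells CD8-positive and vesicle-bound, and CD8 cells' 90th-percentile brightness under 279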;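 as to vesicle binding response: mean PE anti-B7-1 fluorescence of CD8+ cells relative to row control; 100% = QL9-loaded vesicles with DMSO vehicle in the same plate row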). As to conditions: 2C mouse CD8+ T cells, at 7 µM, stronger effect = lower value; double positive events: measured here: CD8+/vesicle+ event percentage.
Assay [7] addresses Integrin beta-1 (Homo sapiens) + Integrin alpha-4 (Homo sapiens) (UniProt P13612+P05556). Nature of the assay: alpha4beta1 integrin LIBS antibody binding reduction – U937 cells, HUTS-21 mAb, flow cytometry, validation set, VLA-4 allosteric modulator project, pilot screen (AID 2674).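 Also: antibody binding induced by the VLA-4 ligand LDV present at three times its Kd; 0% = LDV ligand with antibody and no compound and 100% = antibody without LDV.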 As to conditions: HUTS-21 LIBS mAb binding, at 6.7 µM, stronger effect = higher value, binding induced by LDV ligand.

Assay [8] can be described thus: calorie-restriction mimetic ROS inhibitors, yeast – validation compound set, pilot screen (AID 2706;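 active = superoxide response below 65% of plate, a cut near 3 SD across the whole screen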;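 also: yeast exposed to compound for one week at 30 degrees C before staining; 100% = mean of all compound wells on the same plate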). The settings on record: S. cerevisiae aging, superoxide DHE fluorescence; at 10 µM; stronger effect = lower value.
Assay [9] concerns the target Beta-adrenergic receptor kinase 1 (Homo sapiens) (UniProt P25098). Nature of the assay: GRK2 binders displacing RNA aptamer, biochemical, validation, human GRK2, bead flow cytometry (AID 488806;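 active = aptamer binding inhibition above 30%, about 3 SD of noise from non-fluorescent compounds; inactive = inhibition at or below 30%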). As to conditions: bead-bound GRK2, FAM-aptamer displacement, at 10 µM, stronger effect = higher value.
For assay [10], the target named is Beta-2 adrenergic receptor (Homo sapiens) (UniProt P07550). In words: agonist-induced loss of surface beta2AR – cell-based, FAP fluorogen, flow cytometry, validation set, pilot screen (AID 504459;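 active = percent response above 42, roughly 3 SD of non-fluorescent test compounds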;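 also: agonist-driven loss of surface beta2AR via internalization measured by FAP dye flow cytometry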). The settings on record: Am2.2-beta2AR cells, at 10 µM, stronger effect = higher value.
The target in assay [11] is AP-2 complex subunit beta (Homo sapiens) (UniProt P63010). In words: beta-arrestin/AP2 interaction blockers – biochemical, validation set, GST-AP2 beads, flow cytometry, pilot screen (AID 504541;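 active = inhibition above 54%, about 3 SD of non-fluorescent compounds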;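 also: AP2 carries R879A mutation and is captured from E. coli lysate; bead-bound FITC arrestin peptide fluorescence measuring arrestin peptide binding to AP2; 0% = DMSO wells and 100% = excess unlabeled arrestin peptide control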). As to conditions: FITC arrestin peptide, at 10 µM, stronger effect = higher value, AP2 beta2 appendage fragment, R879A mutant.
A short description of assay [12]: cytosolic pH regulators acting via V-ATPase – S. cerevisiae, pHLuorin, HTS validation (AID 504600; in the data active = response above about 15%;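 also: plate controls were DMSO for no effect and reference compound for full effect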). As to conditions: V-ATPase proton transport, at 10 µM, stronger effect = higher value.
Assay [13] concerns anti-desmoglein-3 scFv antibody binding to human DSG3. In words: blockers of pathogenic pemphigus antibody–desmoglein-3 binding – biochemical, validation compound set, bead-based, flow cytometry, pilot screen (AID 588368;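 active = binding below the plate cutoff, the plate median minus 3 SD, with a reading above zero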;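 also: signal is the median channel fluorescence of bead-bound GFP antibody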). As to conditions: Protein G beads, DSG3-Fc, scFv-GFP binding, at 10 µM, stronger effect = lower value.
Assay [14] can be described thus: Nile Red efflux blockade in pump-expressing yeast – validation compound set, multiplex, phenotypic, pilot screen (AID 588506;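 active = efflux inhibition above 0.42, the validation set average plus 4 SD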;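 also: Nile Red retained in cells so higher fluorescence means more efflux inhibition; 0 = negative control wells and 1 = enniatin B 25 µM full block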). The settings on record: S. cerevisiae pump-expressing triplex, Nile Red efflux flow cytometry; at 10 µM; stronger effect = higher value; the pumps come from Candida albicans.
Assay [15] concerns the target ATP-binding cassette sub-family B member 6 (Homo sapiens) (UniProt Q9NP58). Nature of the assay: blockers of ABCB6-driven porphyrin uptake – K562-ABCB6 cells, flow cytometry, validation set, pilot screen (AID 588550;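 active = inhibition above the screen-wide mean plus 3 SD, about 51%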;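 also: 0% = DMSO wells and 100% = benzethonium chloride 70 µM positive control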). The settings on record: K562-ABCB6 porphyrin accumulation, 1 h, at 10 µM, stronger effect = higher value.
The nature of assay [16]: AML differentiation inducers, ER-HoxA9 marrow cells – cell-based, GFP/MAC1 double positive, flow cytometry, validation set, primary screen (AID 588685;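 active = differentiation response of at least 50%, scaled between solvent and reference control, from cells with both markers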;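 also: compound exposure lasts four days before antibody staining and flow analysis; 0% = DMSO wells and 100% = 5 µM fulvestrant positive control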). The settings on record: stronger effect = higher value, normalized: vehicle 0, fulvestrant 100.

Inconclusive results are not listed. Active and inactive are the calls of the source.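 The calls were made as follows, unless noted: active = inhibition above 50%, about 3 SD of the validation set; inactive = the rest.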

Chain of Beta-2 adrenergic receptor (Homo sapiens) (P07550 whole entry, looked up): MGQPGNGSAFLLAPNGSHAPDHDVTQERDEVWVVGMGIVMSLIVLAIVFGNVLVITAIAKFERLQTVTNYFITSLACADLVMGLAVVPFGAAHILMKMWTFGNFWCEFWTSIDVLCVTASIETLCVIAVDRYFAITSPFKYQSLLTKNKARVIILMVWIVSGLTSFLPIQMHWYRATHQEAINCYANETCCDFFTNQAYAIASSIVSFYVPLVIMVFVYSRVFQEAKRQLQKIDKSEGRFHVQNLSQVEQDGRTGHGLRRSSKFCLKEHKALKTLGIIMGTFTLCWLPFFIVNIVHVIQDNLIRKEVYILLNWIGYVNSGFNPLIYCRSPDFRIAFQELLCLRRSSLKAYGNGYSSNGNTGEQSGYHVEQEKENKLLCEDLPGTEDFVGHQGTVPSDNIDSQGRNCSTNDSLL
Chain of AP-2 complex subunit beta (Homo sapiens) (P63010 whole entry, looked up, the tested form may be a part, one chain of several): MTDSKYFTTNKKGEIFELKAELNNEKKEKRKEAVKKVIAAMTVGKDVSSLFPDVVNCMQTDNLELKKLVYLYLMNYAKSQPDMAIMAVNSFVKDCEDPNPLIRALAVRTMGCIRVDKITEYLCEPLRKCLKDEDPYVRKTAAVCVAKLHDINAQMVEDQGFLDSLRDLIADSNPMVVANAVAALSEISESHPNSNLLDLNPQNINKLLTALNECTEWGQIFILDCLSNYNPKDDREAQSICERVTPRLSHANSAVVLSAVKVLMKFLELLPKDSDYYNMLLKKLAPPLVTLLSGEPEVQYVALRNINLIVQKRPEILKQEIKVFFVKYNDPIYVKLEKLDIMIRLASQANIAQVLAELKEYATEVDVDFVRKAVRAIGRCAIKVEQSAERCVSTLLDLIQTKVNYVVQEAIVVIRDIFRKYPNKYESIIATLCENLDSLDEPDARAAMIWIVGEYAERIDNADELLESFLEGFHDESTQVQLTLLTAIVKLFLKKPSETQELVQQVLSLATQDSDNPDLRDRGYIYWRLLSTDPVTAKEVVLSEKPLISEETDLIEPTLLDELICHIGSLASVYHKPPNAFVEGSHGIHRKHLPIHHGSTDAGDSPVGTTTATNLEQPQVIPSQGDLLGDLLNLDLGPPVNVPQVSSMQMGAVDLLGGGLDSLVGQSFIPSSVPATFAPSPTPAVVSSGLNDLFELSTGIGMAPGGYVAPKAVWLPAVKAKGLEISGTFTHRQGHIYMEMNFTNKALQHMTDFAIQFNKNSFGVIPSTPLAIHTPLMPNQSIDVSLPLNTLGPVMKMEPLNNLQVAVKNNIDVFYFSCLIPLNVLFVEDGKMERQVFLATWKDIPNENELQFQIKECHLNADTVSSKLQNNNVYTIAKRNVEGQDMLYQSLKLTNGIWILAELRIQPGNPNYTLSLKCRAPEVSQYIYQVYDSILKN
Chain of ATP-binding cassette sub-family B member 6 (Homo sapiens) (Q9NP58 whole entry, looked up): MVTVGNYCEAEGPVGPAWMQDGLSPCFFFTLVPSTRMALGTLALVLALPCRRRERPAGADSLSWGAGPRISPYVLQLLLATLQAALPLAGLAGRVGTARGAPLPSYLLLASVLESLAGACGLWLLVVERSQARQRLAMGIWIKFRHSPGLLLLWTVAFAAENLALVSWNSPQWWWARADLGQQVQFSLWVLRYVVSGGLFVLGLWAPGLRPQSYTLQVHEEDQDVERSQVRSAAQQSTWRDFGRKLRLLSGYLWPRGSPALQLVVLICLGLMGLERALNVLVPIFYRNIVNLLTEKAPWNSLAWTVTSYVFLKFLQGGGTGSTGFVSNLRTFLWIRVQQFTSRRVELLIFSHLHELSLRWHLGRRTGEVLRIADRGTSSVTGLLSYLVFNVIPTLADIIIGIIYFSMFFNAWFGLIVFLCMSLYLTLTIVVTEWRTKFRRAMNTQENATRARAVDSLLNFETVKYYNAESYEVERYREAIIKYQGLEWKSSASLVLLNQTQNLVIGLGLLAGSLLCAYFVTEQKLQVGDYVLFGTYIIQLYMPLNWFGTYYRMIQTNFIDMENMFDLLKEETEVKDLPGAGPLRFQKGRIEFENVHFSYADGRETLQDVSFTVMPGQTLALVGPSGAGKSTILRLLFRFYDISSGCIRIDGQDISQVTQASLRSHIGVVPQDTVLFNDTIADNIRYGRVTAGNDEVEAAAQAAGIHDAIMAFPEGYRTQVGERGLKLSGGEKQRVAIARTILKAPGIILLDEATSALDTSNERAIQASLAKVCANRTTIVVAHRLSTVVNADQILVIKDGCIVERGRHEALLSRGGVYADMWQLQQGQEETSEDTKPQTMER
Chain of Integrin beta-1 (Homo sapiens) + Integrin alpha-4 (Homo sapiens) (P05556 whole entry, looked up): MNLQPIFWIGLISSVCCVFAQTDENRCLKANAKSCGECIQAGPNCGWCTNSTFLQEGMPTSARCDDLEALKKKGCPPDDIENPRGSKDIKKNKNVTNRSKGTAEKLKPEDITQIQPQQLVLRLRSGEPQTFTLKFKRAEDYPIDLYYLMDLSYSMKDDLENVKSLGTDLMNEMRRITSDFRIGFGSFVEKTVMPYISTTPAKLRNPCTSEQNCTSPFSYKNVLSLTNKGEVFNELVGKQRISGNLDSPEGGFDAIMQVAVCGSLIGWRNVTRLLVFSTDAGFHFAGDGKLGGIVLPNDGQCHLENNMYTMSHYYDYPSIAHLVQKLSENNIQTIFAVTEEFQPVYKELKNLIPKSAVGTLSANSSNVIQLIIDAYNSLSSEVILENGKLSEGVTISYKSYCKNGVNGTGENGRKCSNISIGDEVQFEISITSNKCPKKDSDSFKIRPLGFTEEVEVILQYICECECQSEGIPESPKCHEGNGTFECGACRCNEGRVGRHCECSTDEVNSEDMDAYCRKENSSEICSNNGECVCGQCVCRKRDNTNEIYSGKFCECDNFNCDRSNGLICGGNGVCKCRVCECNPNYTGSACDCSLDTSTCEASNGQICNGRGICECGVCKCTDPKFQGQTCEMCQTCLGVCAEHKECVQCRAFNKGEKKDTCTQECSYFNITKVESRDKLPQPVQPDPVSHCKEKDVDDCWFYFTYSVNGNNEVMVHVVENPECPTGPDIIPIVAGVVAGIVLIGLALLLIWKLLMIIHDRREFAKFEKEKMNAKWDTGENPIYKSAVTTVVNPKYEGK
Chain of Integrin beta-1 (Homo sapiens) + Integrin alpha-4 (Homo sapiens) (P13612 whole entry, looked up): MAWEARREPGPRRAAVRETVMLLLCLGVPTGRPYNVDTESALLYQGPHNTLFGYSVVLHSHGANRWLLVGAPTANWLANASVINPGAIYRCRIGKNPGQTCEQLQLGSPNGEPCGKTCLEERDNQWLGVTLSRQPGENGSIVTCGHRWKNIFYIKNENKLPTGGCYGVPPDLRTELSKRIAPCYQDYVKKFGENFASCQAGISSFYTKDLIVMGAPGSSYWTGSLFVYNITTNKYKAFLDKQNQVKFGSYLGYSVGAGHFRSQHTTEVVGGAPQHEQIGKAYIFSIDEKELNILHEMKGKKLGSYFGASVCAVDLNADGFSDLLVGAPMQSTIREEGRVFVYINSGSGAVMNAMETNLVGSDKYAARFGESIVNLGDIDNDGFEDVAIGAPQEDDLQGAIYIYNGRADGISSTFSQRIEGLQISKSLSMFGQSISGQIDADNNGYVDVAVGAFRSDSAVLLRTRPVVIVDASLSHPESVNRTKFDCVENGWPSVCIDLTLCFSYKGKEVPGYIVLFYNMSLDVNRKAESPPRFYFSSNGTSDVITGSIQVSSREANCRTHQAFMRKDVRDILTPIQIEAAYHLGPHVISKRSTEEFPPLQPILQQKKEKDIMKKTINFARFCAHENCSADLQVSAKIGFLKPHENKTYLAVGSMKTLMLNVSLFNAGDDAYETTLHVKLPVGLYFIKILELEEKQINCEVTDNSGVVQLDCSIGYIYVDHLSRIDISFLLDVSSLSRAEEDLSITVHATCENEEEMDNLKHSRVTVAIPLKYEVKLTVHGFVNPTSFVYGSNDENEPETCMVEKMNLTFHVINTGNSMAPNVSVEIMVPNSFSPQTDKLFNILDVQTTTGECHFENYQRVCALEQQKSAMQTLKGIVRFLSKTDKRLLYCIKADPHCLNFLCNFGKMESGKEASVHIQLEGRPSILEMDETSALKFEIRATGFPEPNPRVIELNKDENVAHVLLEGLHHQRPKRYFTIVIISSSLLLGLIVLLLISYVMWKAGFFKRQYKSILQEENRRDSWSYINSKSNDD
Chain of Beta-adrenergic receptor kinase 1 (Homo sapiens) (P25098 whole entry, looked up): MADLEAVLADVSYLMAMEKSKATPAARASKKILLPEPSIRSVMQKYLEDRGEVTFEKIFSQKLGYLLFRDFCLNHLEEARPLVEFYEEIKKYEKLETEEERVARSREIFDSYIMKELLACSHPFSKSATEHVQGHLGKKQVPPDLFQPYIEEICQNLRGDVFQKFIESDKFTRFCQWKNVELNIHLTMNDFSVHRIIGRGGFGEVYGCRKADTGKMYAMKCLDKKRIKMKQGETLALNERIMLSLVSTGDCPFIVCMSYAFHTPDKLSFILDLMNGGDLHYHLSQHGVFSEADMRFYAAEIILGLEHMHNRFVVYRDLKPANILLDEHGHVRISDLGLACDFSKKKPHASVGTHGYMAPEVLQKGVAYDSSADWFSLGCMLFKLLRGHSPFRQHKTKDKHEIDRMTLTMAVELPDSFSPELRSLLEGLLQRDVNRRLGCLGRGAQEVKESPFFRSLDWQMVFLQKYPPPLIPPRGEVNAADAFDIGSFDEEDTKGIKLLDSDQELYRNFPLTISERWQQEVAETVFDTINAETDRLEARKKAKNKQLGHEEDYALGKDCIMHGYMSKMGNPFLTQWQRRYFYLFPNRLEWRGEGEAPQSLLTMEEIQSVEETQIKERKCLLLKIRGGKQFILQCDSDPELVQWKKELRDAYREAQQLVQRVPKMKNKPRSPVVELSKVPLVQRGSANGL

As to `Cc1ccc2c(c1)C(O)(C1COC(C)(C)CC1=O)C(=O)N2C` (stereo not given), the percent of DMSO control GFP in assay [1] is 107% (inactive). In addition, the GFP response vs DMSO in assay [2] is 105% (inactive); in assay [4], 99.1% (inactive). Moreover, the percent response of DMSO control in assay [3] was 104% (inactive). In [5], the GFP response, % of DMSO is 98.8% (inactive). The compound further yielded a double positive events in assay [6] of 59.3%. For the same compound, the vesicle binding response in [6] was 214% (inactive). The inhibition in assay [7] is 12.3% (inactive); in assay [11], -0.06% (inactive); in [15] it was 12% (inactive). Moreover, the superoxide response (% of plate) in assay [8] was 103% (inactive). Further, in assay [9], the aptamer binding inhibition was 2% (inactive). Moreover, the response is -0.64% (inactive) in assay [10] and -9.91% (inactive) in assay [12]. Moreover, the binding (% of control) in assay [13] was 102% (inactive). Moreover, the efflux inhibition (fraction of control) in assay [14] was 0.05 (inactive). In assay [16], the differentiation response was 23.2% (inactive).
Regarding `O=C(CN1C(=O)c2ccccc2S1(=O)=O)Nc1ccccc1`, in [1], the percent of DMSO control GFP is 95.5% (inactive). Besides, the GFP response vs DMSO in assay [2] is 126% (inactive); in [4] it was 84.2% (inactive). Besides, in assay [3], the percent response of DMSO control was 112% (inactive). Besides, in assay [5], the GFP response, % of DMSO is 92.8% (inactive). This compound gave a double positive events in assay [6] of 67.7%. For the same compound, in [6], the vesicle binding response was 180% (inactive). Besides, the inhibition in assay [7] is -72.1% (inactive); in [11] it was 7.49% (inactive); in assay [15], 5% (inactive). Further, in assay [8], the superoxide response (% of plate) is 98.5% (inactive). In addition, the aptamer binding inhibition in [9] was 0% (inactive). Further, the response in assay [10] is -2.34% (inactive); in assay [12], -1.17% (inactive). Further, the binding (% of control) in assay [13] was 99% (inactive). Also, the efflux inhibition (fraction of control) in assay [14] was -0.31 (inactive). Besides, in [16], the differentiation response is 10.6% (inactive).
Take `COc1cc(C(=O)N/C(=C\c2cn(C)c3ccccc23)C(=O)NCCCO)cc(OC)c1OC`: the percent of DMSO control GFP in assay [1] is 102% (inactive). In addition, the GFP response vs DMSO is 94.1% (inactive) in [2] and 75.2% (inactive) in assay [4]. Further, the percent response of DMSO control in [3] was 107% (inactive). Besides, the GFP response, % of DMSO in assay [5] was 88% (inactive). In assay [6], this compound had a double positive events of 56.3%. Further, the vesicle binding response in [6] was 215% (inactive). For the same compound, the inhibition is 11.9% (inactive) in assay [7], -0.03% (inactive) in assay [11] and 7% (inactive) in assay [15]. Further, the superoxide response (% of plate) in assay [8] is 99.7% (inactive). Moreover, the aptamer binding inhibition in [9] is 2% (inactive). The response in assay [10] is 5% (inactive); in [12] it was 11.1% (inactive). In assay [13], the binding (% of control) is 100% (inactive). For the same compound, the efflux inhibition (fraction of control) in assay [14] was 0.3 (inactive). Also, in assay [16], the differentiation response is -15.2% (inactive).
For `CS(=O)c1ccccc1O` (stereo not given), the percent of DMSO control GFP in [1] is 103% (inactive). In addition, the GFP response vs DMSO in [2] is 98.8% (inactive); in assay [4] it was 93% (inactive). The percent response of DMSO control in [3] is 92.8% (inactive). In addition, the GFP response, % of DMSO in assay [5] was 99.2% (inactive). The double positive events in assay [6] was 67.1%. Besides, in [6], the vesicle binding response was 144% (inactive). In addition, the figures for the inhibition in assay [7], in [11] and in assay [15] were 8.28% (inactive), 38.1% (inactive) and 11% (inactive), respectively. Moreover, in [8], the superoxide response (% of plate) was 47.1% (active). In assay [9], the aptamer binding inhibition is 0% (inactive). Besides, the response is 33.6% (inactive) in [10] and 0.1% (inactive) in assay [12]. The binding (% of control) in assay [13] is 101% (inactive). For the same compound, in assay [14], the efflux inhibition (fraction of control) is -0.15 (inactive). Also, the differentiation response in [16] is 3.45% (inactive).
Regarding `Cc1nonc1CN(C)C(=O)c1ccc(OC2CCN(Cc3ccccn3)CC2)cc1`, the percent of DMSO control GFP in assay [1] is 107% (inactive). Besides, the GFP response vs DMSO in [2] was 97.2% (inactive); in [4], 83.5% (inactive). Besides, the percent response of DMSO control in assay [3] is 113% (inactive). The GFP response, % of DMSO in assay [5] is 102% (inactive). The same compound displayed a double positive events in assay [6] of 61.2%. The vesicle binding response in [6] is 249% (inactive). Besides, the values for the inhibition in assay [7], in assay [11] and in assay [15] were 19.3% (inactive), -5.72% (inactive) and 13% (inactive), respectively. In addition, the superoxide response (% of plate) in assay [8] was 95.8% (inactive). The aptamer binding inhibition in [9] was 0% (inactive). Moreover, the response in assay [10] is -11.2% (inactive); in assay [12], 2.07% (inactive). Also, the binding (% of control) in assay [13] is 97.6% (inactive). Also, the efflux inhibition (fraction of control) in [14] is 0.14 (inactive). Moreover, the differentiation response in assay [16] is 6.11% (inactive).

For orientation: inhibition means the drop in the measured response relative to a control, in per cent.
